The results in this text go back to ChEMBL document CHEMBL1157539, “Thousands of chemical starting points for antimalarial lead identification” (Nature, 2010).

Holding throughout (assay type): functional
In experiment [1] the test system is Plasmodium falciparum. The experiment is described as follows: GSK_TCMDC: Inhibition of Plasmodium falciparum 3D7 in whole red blood cells, using parasite LDH activity as an index of growth. Test compounds present at 2uM.
The test system of experiment [2] is Plasmodium falciparum. The experiment is described as follows: GSK_TCMDC: Inhibition of Plasmodium falciparum Dd2 in whole red blood cells, using parasite LDH activity as an index of growth. Test compounds present at 2uM.
The next experiment relates to HepG2. The experiment is described as follows: GSK_TCMDC: Percent inhibition of human HepG2 cell line. Test compounds present at 10uM.

In the case of `CCOC(=O)c1ccc(Nc2cc(Nc3ccc(C(=O)OCC)cc3)nc(C)n2)cc1`, the results for the Inhibition in the experiment with Plasmodium falciparum [1], in the experiment with Plasmodium falciparum [2] and in the experiment with HepG2 were 99%, 33% and 4%, respectively.

`CCOC(=O)c1cccc(NC(=O)Nc2cc(C)nc3ccccc23)c1`: the Inhibition in the experiment on Plasmodium falciparum [1] turned out to be 100%; in the experiment on Plasmodium falciparum [2], 90%; in the experiment with HepG2, 14%.

For `Cc1cc(CNCCCCCCCNCc2ccc(Cl)cc2)ccc1O`, the figures for the Inhibition with Plasmodium falciparum [1], in the experiment on Plasmodium falciparum [2] and with HepG2 were 97%, 0% and 13%, respectively.

For `Cc1[nH]cc(Br)c(=O)c1-c1ccc(Oc2ccc(OC(F)(F)F)cc2)cc1`, the results for the Inhibition in the experiment with Plasmodium falciparum [1], in the experiment with Plasmodium falciparum [2] and with HepG2 were 96%, 92% and 22%, respectively.

On to `O=c1cc(NCCCCNCc2cccc(Br)c2)[nH]c2ccccc12`, for which the Inhibition in the experiment on Plasmodium falciparum [1] turned out to be 98%; in the experiment with Plasmodium falciparum [2], 19%; in the experiment on HepG2, 0%.

On to `CC(C)(C)c1ccc(CNC(=O)c2cc(CNC3CCNC3)ccc2O)cc1` (stereo unspecified), for which the results for the Inhibition in the experiment on Plasmodium falciparum [1], in the experiment on Plasmodium falciparum [2] and with HepG2 were 94%, 1% and 0%, respectively.

Consider `COc1cc(C(=O)NC2CCN(Cc3ccccc3)CC2)ccc1-c1nc2cc(Cl)c(C)cc2[nH]1`, for which the Inhibition in the experiment on Plasmodium falciparum [1] was 99%; in the experiment on Plasmodium falciparum [2], 97%; in the experiment on HepG2, 0%.

Consider `CC(C)CCN1CCC(Oc2ccc(NC(=O)c3ccc4ncccc4c3)cc2Cl)C1.O=C(O)C(F)(F)F` (stereo unspecified), for which the Inhibition in the experiment with Plasmodium falciparum [1] is 95%; in the experiment with Plasmodium falciparum [2] it was 14%; in the experiment with HepG2, 33%.

For the molecule `CCN(CC)CCN(Cc1ccc(-c2ccc(C(F)(F)F)cc2)cc1)C(=O)Cn1c(CCc2ccc(F)c(F)c2F)nc(=O)c2ccccc21.O=C(O)C(O)C(O)C(=O)O`, the values for the Inhibition in the experiment with Plasmodium falciparum [1], in the experiment on Plasmodium falciparum [2] and with HepG2 were 97%, 66% and 38%, respectively.

`O=C(Nc1ccc(Cl)cc1)OCCn1nnnc1C(c1ccc(Cl)cc1)N1CCOCC1` (stereo unspecified): the values for the Inhibition with Plasmodium falciparum [1], with Plasmodium falciparum [2] and in the experiment with HepG2 were 90%, 79% and 1%, respectively.

With `Cl.O=C(O)CCCN1CCCC(=C(c2ccccc2)c2ccccc2)C1`, the Inhibition in the experiment on Plasmodium falciparum [1] is reported as 82%; in the experiment with Plasmodium falciparum [2] it was 2%; in the experiment on HepG2, 0%.

In the case of `COc1cccc2c(N/N=C/c3ccc([N+](=O)[O-])cc3)ccnc12`, the Inhibition in the experiment on Plasmodium falciparum [1] was 92%; in the experiment with Plasmodium falciparum [2], 16%; in the experiment on HepG2 it was 25%.

Take `COc1ccc(CNC2CCN(C)CC2)cc1-c1ccc(S(=O)(=O)NCc2cccnc2)s1.O=C(O)C(F)(F)F`: the Inhibition with Plasmodium falciparum [1] was found to be 100%; with Plasmodium falciparum [2], 3%; in the experiment with HepG2, 10%.

For the molecule `FC(F)(F)c1ccc2[nH]c(-c3ccc(-c4cccc(CNCCN5CCNCC5)c4)cc3)nc2c1.O=C(O)C(F)(F)F`, the Inhibition in the experiment on Plasmodium falciparum [1] amounted to 92%; with Plasmodium falciparum [2], 2%; with HepG2 it was 13%.

`O=C(NCCCCN1CC=C(c2ccc3c(c2OCC2CC2)CCCC3)CC1)c1ccc(-c2ccc(C(F)(F)F)cc2)cc1`: the Inhibition is on record as 93% with Plasmodium falciparum [1], 60% in the experiment with Plasmodium falciparum [2] and 25% in the experiment with HepG2.

For the molecule `Cl.Cn1ncc2c3c(CCN4CCC(NCc5cc6c(cn5)OCCO6)CC4)c(Cl)cnc3ccc21`, the Inhibition is reported as 95% with Plasmodium falciparum [1], 34% in the experiment on Plasmodium falciparum [2] and 1% in the experiment with HepG2.

As for `Cl.O=C(Nc1cccc(C2=NCCCN2)c1)Nc1cccc(C2=NCCCN2)c1`, the Inhibition in the experiment with Plasmodium falciparum [1] was determined as 81%; in the experiment with Plasmodium falciparum [2] it was 70%; with HepG2, 5%.

For the molecule `COc1cc(Nc2nc(N)n(C(=O)c3ccc4c(c3)OCO4)n2)cc(OC)c1OC`, the Inhibition in the experiment with Plasmodium falciparum [1] is given as 90%; in the experiment with Plasmodium falciparum [2] it was 40%; in the experiment with HepG2, 60%.

For the molecule `C[C@H]1CN(Cc2cccc(-c3cc(CNC(=O)c4cccc(CN5CCN(C/C=C/c6ccccc6)CC5)c4)ccc3F)c2)CCN1.O=C(O)C(F)(F)F`, the Inhibition in the experiment on Plasmodium falciparum [1] was found to be 98%; in the experiment with Plasmodium falciparum [2] it was 46%; with HepG2, 98%.

Regarding `CCC(=O)N(c1ccccc1)C1CCN(CCCC(NC(=O)c2cc(C(F)(F)F)cc(C(F)(F)F)c2)c2ccc(Cl)c(Cl)c2)CC1` (stereo unspecified), the figures for the Inhibition in the experiment on Plasmodium falciparum [1], in the experiment on Plasmodium falciparum [2] and in the experiment with HepG2 were 96%, 57% and 24%, respectively.

Regarding `Cc1cc(NC(=O)NCCN2CCC(NC(=O)c3ccc(F)cc3)CC2)c2ccccc2n1`, the Inhibition is recorded as 99% in the experiment with Plasmodium falciparum [1], 76% with Plasmodium falciparum [2] and 0% in the experiment on HepG2.

As for `Cc1noc(C)c1-c1ccc2c(Nc3ccccc3C(C)(C)C)c(C(=O)NCc3ccc(OC(C)C)cc3)cnc2c1.Cl`, the Inhibition worked out at 100% with Plasmodium falciparum [1], 98% with Plasmodium falciparum [2] and 0% in the experiment with HepG2.

On to `N#Cc1ccc(NC(=O)c2ccc(C(=O)NCCCCN3CCC(c4ccc5c(c4OCCOC4CCCCO4)CCCC5)CC3)cc2)cc1` (stereo unspecified), for which the Inhibition is on record as 99% with Plasmodium falciparum [1], 97% in the experiment with Plasmodium falciparum [2] and 72% with HepG2.

`NC(=O)C1CCN(Cc2ccc(-c3ccc(-c4nc5cc(F)ccc5[nH]4)cc3)cc2)CC1.O=C(O)C(F)(F)F`: the Inhibition stood at 100% in the experiment on Plasmodium falciparum [1], 100% with Plasmodium falciparum [2] and 12% with HepG2.

Take `Cl.N#Cc1ccc2c(c1)CCN(CCC1CCC(NC(=O)/C=C/c3cnc4ccccc4c3)CC1)CC2` (stereo unspecified): the Inhibition is on record as 87% in the experiment with Plasmodium falciparum [1], 21% in the experiment with Plasmodium falciparum [2] and 22% in the experiment on HepG2.

For `O=C(NCCN1CCCC1)N1CCCN(c2ncnc3cc(-c4ccc(F)cc4)sc23)CC1.O=C(O)C(F)(F)F`, the Inhibition in the experiment on Plasmodium falciparum [1] is recorded as 81%; in the experiment on Plasmodium falciparum [2], 19%; in the experiment with HepG2 it was 5%.

For `O=C(/C=C/c1ccc(Cl)c(Cl)c1)N1CCN(C(=O)Nc2cccc(C(F)(F)F)c2)CC1`, the Inhibition in the experiment with Plasmodium falciparum [1] stood at 99%; in the experiment on Plasmodium falciparum [2], 100%; in the experiment with HepG2 it was 53%.

The term Inhibition denotes the percentage by which the read-out fell short of the control.
